Laboratory results: the supplement of paper PMC6555819

test system: PPARg:RXRa DBDmut IVT, anti-RXR (DBD mutation: RXRa K156A/R161A, NR concentration 270 nM, RXRa partner concentration 90 nM); test: PBM binding z-score (relative to random genomic background probes); higher = stronger binding; sequences stand for … in GC…GCGATTGACAGCGTAGAATGAAGG
Method in brief: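 Binding z-scores were set against random background probes. The data came from custom Agilent 4×180K protein-binding microarrays carrying double-stranded probes with 34-nt variable regions, incubated 1 h with ligand-free nuclear receptor dimers. Partner-specific antibodies detected binding, and scanned fluorescence was regression-normalized.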

| Sequence | PBM binding z-score |
| --- | --- |
| TCTCGGAGGACACGAAGGTCAGAGCCTTCCAGAG | 1.3 |
| ACAGACAGGTGAGTGAAGGTAACGCAGCTGGACG | 0.361 |
| AGTCAAAGTTCAGGACGAGGTATCGTAAAGCACG | -0.507 |
| TCTAGTTGGTCACGGCGGTCACACACGACGGGTA | 2.36 |
| ACTGACGGGTCAACGAGGTTATAGCACGCGTATA | 0.94 |
| TCGAGTAGGTTAGGGGCAATCAGAATGGCGTCGA | 2.08 |
| AGAATGAGGTTAAGATCAGCGAAACAGAATACAT | 1.69 |
| TCAGACAAGTGAAGGTAACTCAGGTACGCAGTCG | 2.07 |
| ACTATTAGTTGACTTAGGGCAACCGCTACGACGC | -0.144 |
| ATGTGTAGGTTAAGGGTCATTCAGGTTGGTTCGC | 3.87 |
| CAAACTCGGTCACGAAAGGTCAAAGTCGAATGAC | 5.23 |
| ATATATAGGTTACATCCGGGTCATTCAGGCTATG | 7.41 |
| AGAATGAGGTTACCAAAGATCATGGAAACGCTTG | 3.74 |
| TTACCAAGCTGAAAGGTCGTTGATGCACGCCTTG | -0.529 |
| CTCGAAAGGTCGTGCTCAGCTGAGTATACCAAAC | 0.87 |
| ACCGAAAGGTCGACGAGGTGAGTATACACCGTTT | 1.08 |
| AGCATGAGGTTATTAAGATCAGGGAATTGCGGTC | 0.439 |
| AGAACGAGGGCAATGATTTGATAGCACGGGTGGC | 3.4 |
| TCATATAGGTAATACAGGTGACAGTCGGCATCTA | 4.18 |
| CCTAGCAGGCCAATCTGGGCCACTCAAGGCTTGA | 2.99 |
| CCAAACAGGTGAGAAGGTAACTCAGCCTCGATTA | 1.49 |
| GTTAGTTGGTCAGTAAAAGGTCACACACCGGTCG | 2.02 |
